PKD1 kinase inh: inhibitors of human PKD1 kinase. PKD1 kinase fluorescence polarization assay. Q15139. inhibition, % (test concentration not listed). 0.056% of 200,000 active; in the data active = inhibition above about 50%
Efa HMGR inh: E. faecalis class II HMG-CoA reductase inhibition | purified E. faecalis HMGR, NADPH absorbance 340 nm kinetic | inhibition, % at 10 µM | 0.41% of 190,000 active | AID 1066;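 active = inhibition above a set limit, the median over all tested compounds plus 3 SD, cut at about 9.5% in these data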;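 also: enzyme runs in reverse so mevalonate oxidation gives rising NADPH absorbance; 0% = complete reaction with DMSO and 100% = background rate lacking mevalonate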
Hsp70 activator: switches on Hsp70 transcription; HeLa Hsp70 promoter luciferase reporter, luminescence; scaled: vehicle 0, proteasome-inhibitor control 100%; activation, % at 10 µM; 0.04% of 200,000 active;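 active = activation above the mean across all tested compounds plus 3 SD, cutoff set per campaign, cut at about 5.5% in these data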;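 also: 100% = MG132 at 30 µM as the positive control and 0% = DMSO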
Arbovirus inh: blocks arbovirus infection; inhibition, % at 10 µM; arbovirus infection cell-based antiviral screen; 0.37% of 200,000 active; AID 1251; in the data active = inhibition above about 30%
Wee1 degr inh: blocks degradation of human Wee1 kinase | P30291 | HeLa Luc-Wee1K328M stability, luciferase luminescence; 100% = proteasome inhibitor MG132 effect | reporter increase, % at 5 µM | 1.2% of 220,000 active | AID 1321;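 active = activation above the mean of all tested compounds plus 3 SD, set per screening run, cut at about 8.8% in these data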;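 also: cells exposed to compound for 20 h before luminescence read; 0% = DMSO alone and 100% = MG132 at 30 µM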
Target sequence (P30291 whole entry K328M): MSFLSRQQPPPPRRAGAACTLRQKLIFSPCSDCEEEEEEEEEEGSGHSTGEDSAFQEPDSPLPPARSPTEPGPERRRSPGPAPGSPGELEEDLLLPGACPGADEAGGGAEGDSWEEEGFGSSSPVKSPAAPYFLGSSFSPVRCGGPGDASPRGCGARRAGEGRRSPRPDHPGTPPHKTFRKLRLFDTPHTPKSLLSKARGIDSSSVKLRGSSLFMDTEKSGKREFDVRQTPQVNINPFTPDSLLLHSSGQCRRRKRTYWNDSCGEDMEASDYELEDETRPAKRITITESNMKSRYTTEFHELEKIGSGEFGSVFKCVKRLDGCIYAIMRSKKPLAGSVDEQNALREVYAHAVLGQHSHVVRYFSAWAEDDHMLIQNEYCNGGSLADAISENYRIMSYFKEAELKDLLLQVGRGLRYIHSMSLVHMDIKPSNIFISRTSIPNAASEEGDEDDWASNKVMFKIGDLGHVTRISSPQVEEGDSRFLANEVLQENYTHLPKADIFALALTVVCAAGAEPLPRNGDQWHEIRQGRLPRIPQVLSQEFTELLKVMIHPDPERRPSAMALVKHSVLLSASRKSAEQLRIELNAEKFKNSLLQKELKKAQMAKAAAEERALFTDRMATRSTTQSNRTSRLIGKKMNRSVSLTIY
The depositor's hits bear a star; nt = no result given. An excerpt weighted towards active compounds, which were near 2% of everything screened.

SMILES	PKD1 kinase inh	Efa HMGR inh	Hsp70 activator	Arbovirus inh	Wee1 degr inh
COc1ccc2ccc(=O)oc2c1	-13	15*	0	1	-2
O=C(Nc1ccccn1)c1ccc2c(c1)OCCO2	2	-2	0	1	1
O=C(NC1CCN(Cc2ccccc2)CC1)c1cccc(S(=O)(=O)Nc2cc(C(F)(F)F)ccc2Cl)c1	13	-8	0	33*	2
C=CCn1c(SCC(=O)Nc2sccc2C(N)=O)nc2sc(CC)cc2c1=O	3	2	0	-5	0
Cc1cccc(N2C(=O)C3C4CC(=O)C(c5ccccc54)C3C2=O)c1C (configuration not stated)	-7	-1	0	4	0
c1ccc(N2CCN(c3nnnn3-c3ccccc3)CC2)cc1	-6	-1	0	-3	9.4*
COC(=O)c1ccccc1NC(=O)NC1CCCC1	-4	-2	0	-3	9.5*
COCCn1c(C)cc(C(=O)CSc2nc3ccccc3c(=O)n2Cc2ccco2)c1C	-6	4	0	-1	1
O=C(CCCn1cnc([N+](=O)[O-])n1)Nc1ccc(F)c(Cl)c1	-2	-3	0	1	9.9*
COc1ccccc1OCc1n[nH]c(=S)n1Cc1ccccc1	-2	-5	0	10	-1
C=CCc1cccc(/C=N/NC(=O)c2ccccc2Br)c1O	4	4	0	-24	1
COC(=O)[C@H](Cc1ccccc1)NC(=O)O[C@@H]1C(=O)c2cc(OC)ccc2O[C@H]1c1ccc(OC)c(Br)c1	1	-2	0	32*	1
Cc1cccc(Nc2nc(-c3c(C)nc4ccccn34)cs2)c1	-10	-2	0	-16	-1
CCN(CCn1cccn1)Cc1c(C(=O)N2CCCCCCC2)nc2ccc(Cl)cn12	0	-12	0	-3	-2
COc1ccc2cc(CCNC(=O)c3cccs3)c(=O)[nH]c2c1	-8	5	0	-8	9.5*
CC(=O)NC(Cc1ccc(C(C)C)cc1)C(=O)NC1CCN(C(=O)c2cccc(C)c2)CC1 (configuration not stated)	-5	5	0	3	3
Cc1ccc(/C=C/C(=O)O)cc1S(=O)(=O)NC1CCS(=O)(=O)C1 (configuration not stated)	-3	-7	0	5	8
CC(NC(=O)c1cc(=O)[nH]c2ccccc12)c1ccccc1 (configuration not stated)	-4	12*	0	-4	-1
COc1cc(NC(=S)NCCN2CCOCC2)cc(OC)c1	6	-4	0	2	3
O=C(CSc1nccc(=O)[nH]1)NCc1ccc(Cl)cc1	10	-3	0	1	9.3*
N#Cc1cnc(NOCc2ccc(Cl)cc2)nc1	7	9.6*	0	27	-2
Cc1cccc(NC(=O)CSc2nc(N)c(NC(=O)c3cccs3)c(=O)[nH]2)c1	-8	-2	0	2	9.3*
COC(=O)c1ccccc1NC(=O)C1CCN(C(=O)c2cc(OC)c(OC)c(OC)c2)CC1	8	-6	0	124*	4
C/C(=N\NC(=O)c1ccn(C)n1)c1cccc(NC(=O)c2ccncc2)c1	12	3	0	-4	1
CCOC(=O)C1=C(C)N(C)C(=S)NC1c1ccc(Cl)cc1 (configuration not stated)	-4	-6	0	2	9.9*
SMILES	PKD1 kinase inh	Efa HMGR inh	Hsp70 activator	Arbovirus inh	Wee1 degr inh
COc1cc(C2NC(=O)NC(c3ccccc3)=C2C(C)=O)cc(Cl)c1OCC(=O)O (configuration not stated)	5	14*	0	17	3
O=C(COc1ccccc1F)N/N=C1\CCCc2ccccc21	-10	3	0	2	11*
COc1cccc(NC(=O)CSC2=C(C#N)C(c3ccco3)C3=C(CCCC3=O)N2)c1 (configuration not stated)	-17	3	0	-20	10*
Cn1c(SCC(=O)NCC2CCCO2)nnc1-c1ccc(S(=O)(=O)N2CCCC2)cc1 (configuration not stated)	-9	-1	0	-5	3
CC(=C/c1ccccc1)/C=N/NC(=O)c1cccs1	nt	nt	nt	nt	0
COc1ccc(/C=C/C(=O)c2ccoc2)cc1	-4	5	0	0	13*
CC(=O)C1=C(O)C(=O)N(c2ccc(O)cc2)C1c1ccc([N+](=O)[O-])cc1 (configuration not stated)	1	-4	0	-2	9.3*
O=C(CNC(=O)c1ccco1)N/N=C/c1c[nH]c2ccccc12	0	9.7*	0	-4	-1
O=C(CCCN1C(=O)/C(=C/c2cccs2)SC1=S)NNC(=O)c1ccncc1	0	-4	0	-13	-5
C=CCc1cccc(/C=N/NC(=O)c2ccccc2OC)c1O	18	-6	0	-17	8.9*
CCN(CC)S(=O)(=O)c1cc(NC(=O)C(C)N2CCN(c3ccccn3)CC2)ccc1C (configuration not stated)	2	-5	0	4	2
CCCc1nc2oc3ccccc3c(=O)c2c(=O)n1CCCOC	nt	nt	nt	nt	0
Nc1ccc(C(=O)OCC(=O)Nc2ccc3c(c2)OCO3)cc1[N+](=O)[O-]	1	-4	1	-10	11*
COc1ccc(C(=O)C[n+]2cn(C(F)F)c3ccccc32)c(F)c1	7	-4	0	-2	-1
CCOc1ccc(N2C(=O)C(CC(=O)Nc3ccccc3)N(Cc3ccccn3)C2=S)cc1 (configuration not stated)	-4	2	0	-12	4
Cc1ccn2cc(C(=O)Nc3nnc(C)s3)nc2c1	-3	-1	0	-12	8.9*
CC(C)NC(=O)COC(=O)CNC(=O)c1cc(Cl)cc([N+](=O)[O-])c1	-1	1	0	-3	4
CCOC(=O)C1CCN(CC(=O)c2c(C)[nH]c3cc(C)ccc23)CC1	-15	3	0	-5	10*
O=C(NCc1cccnc1)C(=O)NCC1OCCCN1S(=O)(=O)c1ccc(Cl)cc1 (configuration not stated)	1	-2	0	17	0
CCc1ccc2nc(N3C(=O)C(O)=C(C(=O)c4ccco4)C3c3cccs3)sc2c1 (configuration not stated)	-6	-7	0	13	3
O=C(O)c1ccc(S(=O)(=O)c2ccc3c(c2)C(=O)N(CC2CCCO2)C3=O)cc1 (configuration not stated)	1	-3	0	3	-2
CC(C)c1c(Cl)c(O)c(-c2ccccc2)c(=O)n1-c1ccc(F)cc1	-11	-6	0	1	-2
Cc1ccc2nc(CSc3nc(C)ccc3C#N)[nH]c2c1	2	-1	0	-5	5
Cn1ccc(C(=O)Nc2ccc(Br)cc2Br)n1	-6	-2	0	-3	1
CCC(=O)N(Cc1ccco1)c1nc(-c2ccccc2)cs1	6	-1	2	1	6
SMILES	PKD1 kinase inh	Efa HMGR inh	Hsp70 activator	Arbovirus inh	Wee1 degr inh
Cc1cccc(Nc2nnc(SC/C(O)=C(\C#N)c3nc4ccccc4[nH]3)s2)c1C	5	1	0	29	3
NC(=O)c1ccc(NC(=O)c2ccc(CN3CCOCC3)cc2)cc1	-1	-3	0	4	1
COCCSc1nnc(NC(=O)CSc2ccccc2)s1	9	0	0	0	-2
O=C(NCc1cccnc1)C(=O)NCC1OCCN1S(=O)(=O)c1ccc(F)cc1 (configuration not stated)	1	-2	0	-7	9.2*
O=C(N/N=C/c1ccncc1)NC12CC3CC(CC(C3)C1)C2	nt	nt	nt	nt	3
CCOC(=O)C1(Cc2ccc(OC)cc2)CCN(C(=O)CCn2ccc(C)n2)CC1	1	-1	0	4	8.8*
Cc1cc(N2CCN(C(=O)c3ccco3)CC2)n2nc(-c3cccc(Cl)c3)cc2n1	-12	-2	0	10	9.2*
O=C(CN1CCN(Cc2ccccc2)CC1)N/N=C/C=C/c1ccco1	-6	-1	0	5	0

Source: PubChem (several laboratories)
